{"source": "PubChem BioAssay AID1030", "about": "(National Center for Advancing Translational Sciences (NCATS), 2008)", "note": "In all, about 220,000 compounds went through this assay and about 16,000 (7.3%) were called active. Inconclusive results (about 25%) are left out. What follows is part of a selection rich in actives, with near analogues and random picks from the rest. Values without a mark were called inactive. Calls follow the shape of the dose curve; as a rule, active = well fitted inhibition curve with a large enough effect (not every such curve was filed as active); inconclusive = small, poorly fitted or top-dose-only effect, or another doubt; inactive = no such curve, though single readings can be large or run the other way. Potency is read from the fitted curve at half-maximal effect.", "data": [{"target": "Aldehyde dehydrogenase 1A1 (Homo sapiens) (UniProt P00352)", "sequence (P00352 whole entry, looked up)": "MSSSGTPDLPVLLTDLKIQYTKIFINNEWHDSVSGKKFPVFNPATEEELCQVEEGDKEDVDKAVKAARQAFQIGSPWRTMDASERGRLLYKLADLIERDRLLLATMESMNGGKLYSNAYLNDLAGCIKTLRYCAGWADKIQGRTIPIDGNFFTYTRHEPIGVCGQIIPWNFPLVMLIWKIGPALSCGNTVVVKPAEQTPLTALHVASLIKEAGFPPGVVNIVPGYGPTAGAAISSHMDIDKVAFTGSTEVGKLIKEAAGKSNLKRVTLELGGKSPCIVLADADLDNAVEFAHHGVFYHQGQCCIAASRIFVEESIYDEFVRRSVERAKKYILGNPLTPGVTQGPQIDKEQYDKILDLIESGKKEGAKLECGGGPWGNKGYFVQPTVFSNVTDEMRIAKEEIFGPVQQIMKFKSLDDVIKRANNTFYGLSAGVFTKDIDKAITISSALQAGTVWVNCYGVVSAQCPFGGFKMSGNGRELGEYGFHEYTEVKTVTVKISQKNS", "experiment": "qHTS Assay for Inhibitors of Aldehyde Dehydrogenase 1 (ALDH1A1);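 as to activity, negative = inhibition: plate controls were no enzyme wells and a reference inhibitor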", "conditions": "Purified ALDH1A1, NADH fluorescence, propionaldehyde substrate; series mostly up to 75.3 µM; activity, negative = inhibition: at the top concentration", "values": [{"compound": "O=C(Nc1ccc(Cl)cc1)Nc1ccc(Oc2cccnc2)nc1", "activity, negative = inhibition": "-9.71%"}, {"compound": "CC(C(=O)N=Nc1c(O)n(C)c2ccc(Br)cc12)n1cnc2ccccc2c1=O", "note": "(stereo not drawn)", "activity, negative = inhibition": "-6.13%"}, {"compound": "Cn1c(=N)n(CC(O)c2cccs2)c2ccccc21", "note": "(stereo not drawn)", "activity, negative = inhibition": "7.93%"}, {"compound": "CC(C)CCN1CCN(C/C=C/c2ccco2)CC1CCO", "note": "(stereo not drawn)", "Potency": "28.2 µM (active)"}, {"compound": "O=C(/C=C/c1ccc(Cl)c([N+](=O)[O-])c1)c1cccnc1", "activity, negative = inhibition": "-4.75%"}, {"compound": "C/C(=C\\c1ccco1)C1Nc2cccc3cccc(c23)N1", "Potency": "10 µM (active)"}, {"compound": "CC(=O)N1CCN(S(=O)(=O)c2cccc(C(=O)NC3CCC(C)CC3)c2)CC1", "note": "(stereo not drawn)", "activity, negative = inhibition": "-8.41%"}, {"compound": "O=C(Nc1nnc(SCc2ccc(Cl)cc2Cl)s1)C1COc2ccccc2O1", "note": "(stereo not drawn)", "activity, negative = inhibition": "-4.92%"}, {"compound": "Cc1cccc(C)c1NC(=O)N1CC=C(n2c(=O)[nH]c3ccccc32)CC1", "Potency": "6.31 µM (active)"}, {"compound": "COC(=O)c1cc(=O)n(-c2c(Cl)cc(C(F)(F)F)cc2Cl)[nH]1", "activity, negative = inhibition": "-14.8%"}, {"compound": "Cc1csc(NC(=O)CSc2ccc(-c3ccc(F)cc3)nn2)n1", "activity, negative = inhibition": "8.44%"}, {"compound": "Cn1c(N)c(C(=O)COC(=O)c2cnc(Cl)c(Cl)c2)c(=O)n(C)c1=O", "Potency": "8.91 µM (active)"}, {"compound": "CC(C)(C)N(CC#CCC(O)(c1ccccc1)C1CCCC1)CCO", "note": "(stereo not drawn)", "activity, negative = inhibition": "1.5%"}, {"compound": "COc1ccccc1/C=C/C=N/n1c(-c2ccc(Cl)cc2Cl)n[nH]c1=S", "Potency": "20 µM (active)"}, {"compound": "O=C(O)C1CCN(C(=O)c2cc(F)cc3c2OCOC3)CC1", "activity, negative = inhibition": "-4.59%"}, {"compound": "O=C(NCC1CCN(Cc2ccccc2Cl)CC1)Nc1cccc(Cl)c1", "activity, negative = inhibition": "3.46%"}, {"compound": "Cc1ccc(Nc2c3c(nc4ccccc24)CCC3)cc1", "activity, negative = inhibition": "0.124%"}, {"compound": "O=C(CCCN1C(=O)C2C3C=CC(C3)C2C1=O)N1CCN(c2ccccc2)CC1", "note": "(stereo not drawn)", "Potency": "12.6 µM (active)"}, {"compound": "COc1ccc(/C=C2\\SC(=N)N(c3ccc(F)cc3)C2=O)cc1", "activity, negative = inhibition": "-5.39%"}, {"compound": "Cn1cc(CN2CCCCC2c2ccccn2)c(-c2ccc3c(c2)OCCO3)n1", "note": "(stereo not drawn)", "activity, negative = inhibition": "0.0519%"}, {"compound": "Cc1[nH][nH]c(=O)c1C(c1ccc2c(c1)OCO2)c1c(C)[nH][nH]c1=O", "activity, negative = inhibition": "-2.58%"}, {"compound": "CCN(CC)S(=O)(=O)c1ccc(N(C)CCc2ccc(OC)c(OC)c2)nc1", "activity, negative = inhibition": "6.98%"}, {"compound": "CCOC(=O)c1c(NC(=S)NC(=O)/C=C/c2cccs2)sc(C)c1C", "activity, negative = inhibition": "3.03%"}, {"compound": "COc1ccc(-c2[nH]ncc2CN(C)Cc2c(C)n[nH]c2C)c(OC)c1", "activity, negative = inhibition": "3.76%"}, {"compound": "Nc1ncc(-c2cc3ccccc3oc2=O)s1", "Potency": "11.2 µM (active)"}, {"compound": "Cc1noc(C)c1COC(=O)COc1ccc(-c2ccccc2)cc1", "activity, negative = inhibition": "-3.27%"}, {"compound": "COCCNC(=O)CCCn1c(=O)c2ccccc2n(Cc2cccc([N+](=O)[O-])c2)c1=O", "activity, negative = inhibition": "25.2%"}, {"compound": "CCSC1=NCCN1C(=O)c1ccc(S(=O)(=O)N(CC)CC)cc1", "activity, negative = inhibition": "-7.18%"}, {"compound": "CCOC(=O)c1csc(NC(=O)Nc2cccc(OC)c2)n1", "activity, negative = inhibition": "-7.94%"}, {"compound": "CCN1C(=O)N[C@@H](c2ccccc2)C(C(=O)OC)=C1C", "activity, negative = inhibition": "17.9% [at 13.5 µM]"}, {"compound": "O=C1COc2ccc(C(=O)COC(=O)c3cccnc3Cl)cc2N1", "activity, negative = inhibition": "-2.97%"}, {"compound": "O=c1c(-c2ccccc2)cnc2n1CCS2", "activity, negative = inhibition": "4.15%"}, {"compound": "O=C(c1ccc(C(F)(F)F)cc1)C1CCCN(C(=O)c2csnn2)C1", "note": "(stereo not drawn)", "activity, negative = inhibition": "-3.94%"}, {"compound": "CCOC(=O)N1CCN(C(c2cccnc2)c2ccc3cccnc3c2O)CC1", "note": "(stereo not drawn)", "Potency": "1.58 µM (active)"}, {"compound": "O=C(NCc1ccccc1)C1=C[C@@H](c2ccc(C(F)(F)F)cc2)C[C@@H](OCc2ccc(CO)cc2)O1", "activity, negative = inhibition": "-6.56%"}, {"compound": "Cc1ccc(N(CCC(=O)O)S(=O)(=O)c2cccc(C(F)(F)F)c2)cc1", "activity, negative = inhibition": "4.5%"}, {"compound": "Cc1ccccc1NC(=O)Nc1ccccc1N1CCCCC1", "activity, negative = inhibition": "3.48%"}, {"compound": "CCc1ccc2c(c1)cc(CN(C(=S)Nc1ccccc1Cl)C1CC1)c1nnnn12", "activity, negative = inhibition": "0.303%"}, {"compound": "CC(=O)Nc1ccc(S(=O)(=O)N(C)c2ccc(OCC(=O)OCC(=O)N3CCCCC3)cc2)cc1", "activity, negative = inhibition": "-2.1%"}, {"compound": "COC(=O)/C=C\\C(=O)Nc1cccc([N+](=O)[O-])c1", "Potency": "0.178 µM (active)"}, {"compound": "COc1ccc(/C=C/C(=O)c2ccc(NS(=O)(=O)c3ccc(C)cc3)cc2)cc1O", "activity, negative = inhibition": "-11%"}, {"compound": "O=C(CN1CCOCC1)Nc1cc(Cl)ccc1Cl", "activity, negative = inhibition": "-0.628%"}, {"compound": "CCC(=O)Nc1ccc(Nc2nc(Cl)nc(Nc3ccc(NC(=O)CC)cc3)n2)cc1", "activity, negative = inhibition": "8.66%"}, {"compound": "O=C(NCCNc1ccc([N+](=O)[O-])cc1)c1cccc2c(Br)cccc12", "activity, negative = inhibition": "10.5%"}, {"compound": "Cc1csc(/N=C/N(C)C)c1C#N", "activity, negative = inhibition": "-6.21%"}, {"compound": "CC1CCC(N2CC(=O)N(Cc3ccc4c(c3)OCO4)C(c3ccc(F)cc3)C2=O)CC1", "note": "(stereo not drawn)", "activity, negative = inhibition": "-13%"}, {"compound": "CC(=O)Nc1ccn(Cc2c(F)cccc2Cl)n1", "activity, negative = inhibition": "11.3%"}, {"compound": "CC(CNC(=O)c1ccc(N)cc1)NC(=O)c1ccc(N)cc1", "note": "(stereo not drawn)", "activity, negative = inhibition": "12.3%"}, {"compound": "O=C1CC2(CC(c3ccc(Cl)cc3)=NO2)C(=O)N1c1ccccc1", "note": "(stereo not drawn)", "activity, negative = inhibition": "-7.62%"}, {"compound": "CCCn1c(N)c(C(=O)CSc2nc3ccccc3c(=O)n2-c2ccc(OC)cc2)c(=O)[nH]c1=O", "activity, negative = inhibition": "-2.33%"}, {"compound": "CN1CCN(c2ccc(S(=O)(=O)Nc3ccccc3)cc2[N+](=O)[O-])CC1", "activity, negative = inhibition": "-5.79%"}, {"compound": "O=C(CN1C(=O)NC2(CCCCCC2)C1=O)NC1CC1", "activity, negative = inhibition": "8.47%"}, {"compound": "CCCNC(=O)CN(Cc1ccccc1F)S(=O)(=O)c1ccc(C)cc1", "activity, negative = inhibition": "-8.44%"}]}]}
